# The list is not random: actives were taken first. Their share in the collection is about 11%.
# L3MBTL1 inh = qHTS Assay for the Inhibitors of L3MBTL1; AlphaScreen L3MBTL1–H3K9me1 peptide binding; 0.66% of 230,000 active; Potency, µM (doses to about 57.1 µM), without a hit: at the top dose activity, negative = inhibition, usual class: inhibitors; AID 485360, 2010; note: % is set by controls: 0 for no effect and ±100 for the full control effect; nearly all actives have a fitted effect of over 60% in size
#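 Read-out is AlphaScreen signal from streptavidin donor and nickel chelate acceptor beads (10 ug/mL final each) bridging L3MBTL1 (50 nM) and biotinylated K9-monomethylated H3(1-15) peptide (75 nM), after 30 min compound exposure at room temperature.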
# G9a inh = qHTS Assay for Inhibitors of Histone Lysine Methyltransferase G9a; Histone-lysine N-methyltransferase EHMT2 (Homo sapiens), Q96KQ7; Potency, µM (highest dose often 102 µM), for inactives: at the top dose activity, negative = inhibition, actives largely listed as inhibitors; AID 504332, 2011; 8.8% of 350,000 active; G9a H3K9 monomethylation, AlphaScreen, 2 h; note: % is set by controls: 0 for no effect and ±100 for the full control effect; nearly all actives have a fitted effect of over 75% in size
#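 G9a (20 nM) was preincubated 15 min with compound, then reacted 2 h at room temperature with 500 nM biotin-H3K9 peptide and 20 µM SAM. Monomethyl-H3K9 detected by AlphaScreen using anti-H3K9me1 antibody.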
# BAZ2B inh = qHTS Assay for Inhibitors of BAZ2B. AID 504333, 2011. Potency, µM (titrated, usually from 114 µM), for inactives: at the top dose activity change, negative = inhibition, actives largely listed as inhibitors. 4.4% of 360,000 active. Bromodomain adjacent to zinc finger domain protein 2B (Homo sapiens), Q9UIF8. AlphaScreen BAZ2B-H3K14Ac peptide displacement; note: % is set by controls: 0 for no effect and ±100 for the full control effect; nearly all actives have a fitted effect of over 60% in size
# Target sequence (Q9UIF8 whole entry, looked up, the tested form may be a part): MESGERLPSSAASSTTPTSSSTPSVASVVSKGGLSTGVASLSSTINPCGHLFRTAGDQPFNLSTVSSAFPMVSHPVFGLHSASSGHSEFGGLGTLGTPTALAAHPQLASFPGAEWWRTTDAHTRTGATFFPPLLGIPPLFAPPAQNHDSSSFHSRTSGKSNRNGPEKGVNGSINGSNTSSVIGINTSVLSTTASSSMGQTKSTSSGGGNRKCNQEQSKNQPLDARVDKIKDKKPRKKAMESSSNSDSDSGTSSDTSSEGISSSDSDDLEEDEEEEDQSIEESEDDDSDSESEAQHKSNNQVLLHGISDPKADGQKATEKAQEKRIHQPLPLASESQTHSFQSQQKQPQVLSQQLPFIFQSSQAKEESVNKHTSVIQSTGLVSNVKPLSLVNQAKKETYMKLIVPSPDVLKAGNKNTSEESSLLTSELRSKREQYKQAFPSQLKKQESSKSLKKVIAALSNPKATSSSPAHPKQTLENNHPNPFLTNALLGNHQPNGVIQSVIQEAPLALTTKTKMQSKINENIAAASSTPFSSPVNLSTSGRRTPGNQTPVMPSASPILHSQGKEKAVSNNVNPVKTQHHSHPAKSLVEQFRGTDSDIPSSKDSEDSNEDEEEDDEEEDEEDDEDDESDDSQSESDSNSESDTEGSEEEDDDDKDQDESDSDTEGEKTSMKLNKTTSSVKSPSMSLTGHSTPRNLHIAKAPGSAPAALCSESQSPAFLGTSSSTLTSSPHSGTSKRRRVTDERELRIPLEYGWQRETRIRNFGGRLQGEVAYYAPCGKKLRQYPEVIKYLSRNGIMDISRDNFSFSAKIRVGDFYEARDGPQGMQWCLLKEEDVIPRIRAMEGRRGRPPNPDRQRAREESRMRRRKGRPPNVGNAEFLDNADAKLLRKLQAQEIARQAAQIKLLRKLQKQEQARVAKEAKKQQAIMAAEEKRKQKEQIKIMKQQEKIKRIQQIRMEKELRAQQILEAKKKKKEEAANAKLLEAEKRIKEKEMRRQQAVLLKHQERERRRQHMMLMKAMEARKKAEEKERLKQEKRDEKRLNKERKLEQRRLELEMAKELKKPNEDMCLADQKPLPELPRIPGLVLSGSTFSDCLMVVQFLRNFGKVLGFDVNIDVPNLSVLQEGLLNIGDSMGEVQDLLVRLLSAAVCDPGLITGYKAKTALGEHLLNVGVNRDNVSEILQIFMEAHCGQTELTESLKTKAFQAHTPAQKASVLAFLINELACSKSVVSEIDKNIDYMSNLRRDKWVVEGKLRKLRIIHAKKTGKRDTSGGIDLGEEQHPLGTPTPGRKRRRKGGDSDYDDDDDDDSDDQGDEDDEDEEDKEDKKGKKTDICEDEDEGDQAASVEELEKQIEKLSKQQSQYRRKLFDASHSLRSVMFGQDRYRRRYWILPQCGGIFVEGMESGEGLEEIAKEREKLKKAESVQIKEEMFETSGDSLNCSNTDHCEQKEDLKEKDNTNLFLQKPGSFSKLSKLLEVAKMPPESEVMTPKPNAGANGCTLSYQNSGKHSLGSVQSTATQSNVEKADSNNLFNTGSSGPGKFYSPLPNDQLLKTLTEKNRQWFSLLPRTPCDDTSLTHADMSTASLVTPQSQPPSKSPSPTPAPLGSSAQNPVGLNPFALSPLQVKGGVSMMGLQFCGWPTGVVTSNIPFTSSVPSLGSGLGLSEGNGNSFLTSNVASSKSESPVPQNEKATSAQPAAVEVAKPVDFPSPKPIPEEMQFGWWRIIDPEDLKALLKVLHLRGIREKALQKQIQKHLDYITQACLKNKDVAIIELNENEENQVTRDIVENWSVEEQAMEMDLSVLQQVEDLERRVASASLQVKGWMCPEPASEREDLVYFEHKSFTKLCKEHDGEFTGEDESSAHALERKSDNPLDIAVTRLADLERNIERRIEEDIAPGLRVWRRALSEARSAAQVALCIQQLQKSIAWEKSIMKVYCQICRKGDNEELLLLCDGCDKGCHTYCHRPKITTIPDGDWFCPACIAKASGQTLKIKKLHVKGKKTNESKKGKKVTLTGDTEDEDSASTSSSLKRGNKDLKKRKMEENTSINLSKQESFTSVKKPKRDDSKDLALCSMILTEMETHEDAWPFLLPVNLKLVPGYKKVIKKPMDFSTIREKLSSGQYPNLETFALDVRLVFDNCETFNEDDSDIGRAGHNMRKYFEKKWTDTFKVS
#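 In this displacement format the biotinylated H3(5-23) peptide acetylated at Lys14 serves as ligand at 50 nM, with BAZ2B at 50 nM in PBS pH 7.4 containing 0.01% Tween-20. Donor and acceptor beads are 10 ug/mL final.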
# HP1b chromo inh = HTS for Inhibitors of HP1-beta Chromodomain Interactions with Methylated Histone Tails. AlphaScreen HP1-beta / biotin-H3K9me3 peptide binding. Potency, µM (doses to about 114 µM), for the others: top-dose activity change, negative = inhibition, hits mostly inhibitors. Chromobox protein homolog 1 (Homo sapiens), P83916. AID 540317, 2011. 0.56% of 390,000 active; note: nearly all actives have a fitted effect of over 70% in size
#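 Compound inhibition of the preformed complex between 50 nM HP1-beta and 50 nM biotinylated H3K9me3 peptide was read by AlphaScreen. Buffer was PBS pH 7.4 with 0.01% Tween-20. Incubations ran 30 min at room temperature, with 10 ug/mL donor/acceptor beads.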
# JMJD2A Tudor = qHTS Assay for Inhibitors of JMJD2A-Tudor Domain; AlphaScreen JMJD2A-Tudor / H3K4me3 peptide binding; Potency, µM (titrated, usually from 114 µM), for inactives: top-dose activity change, negative = inhibition, actives largely listed as inhibitors; 4.4% of 390,000 active; note: % is set by controls: 0 for no effect and ±100 for the full control effect; nearly all actives have a fitted effect of over 50% in size
# * hit, by the source's call; ? = inconclusive; . = no result given; ! = not confirmed by another sample; [ ] = dose if it differs, or a comment. Calls come from the whole dose curve; as a rule, active = well fitted inhibition curve with a large enough effect; inconclusive = small, poorly fitted or top-dose-only effect; inactive = no such curve, though single readings can be large or run the other way. Potency is the fitted concentration of half-maximal effect.
SMILES,L3MBTL1 inh,G9a inh,BAZ2B inh,HP1b chromo inh,JMJD2A Tudor
COc1cc(CNC2CCCCCCC2)cc(Cl)c1OC,0.9%,0.5%,11.7%,18.8%,-3.4%
CCOC(=O)C(=NCCOC)NNc1cc(Cl)ccc1Cl,-8.0%,39.8µM*,?,14.8%,?
Cc1cc(C)c(OCC(O)CN2CCN(C(=O)c3ccccc3)CC2)c(C)c1 (centres undefined),.,20µM*,?,?,22.4µM*
O=C(NCc1ccccc1)/C(=C/c1ccco1)NC(=O)c1ccco1,.,35.5µM*,-2.3%,19.2%,0.7%
COc1ccc(-n2nnnc2C2CCN(S(=O)(=O)c3ccc(C(C)(C)C)cc3)CC2)cc1,.,-2.9%[59 µM],1.2%,6.0%,-18.9%
O=C(Cc1csc(N2CCOCC2)n1)N/N=C/c1ccc(O)c(O)c1O,-15.8%,3.55µM*,.,15.8µM*,10µM*
Cc1ccc(Nc2nnc(SC3CCOC3=O)s2)cc1 (centres undefined),8.1%,10µM*,10.1%,28.8%,-18.2%
COc1ccc(N2C(=O)c3ccc(C(=O)Nc4ccccc4O)cc3C2=O)cc1,6.5%,-23.4%,?,10.9%,-29.7%
Cc1cc(NC(=O)C(C)SCC(=O)NCc2ccc(F)cc2)no1 (centres undefined),6.5%,-23.1%[2.33 µM],5.5%,24.9%,0.7%
CCOC(=O)c1c(C)oc2nc(C)nc(N(C)Cc3ccccc3)c12,.,-31.5%[59 µM],-11.2%[57.1 µM],23.1%,27.2%
COc1ccccc1NS(=O)(=O)c1cccc(C(=O)N/N=C/c2ccc(NC(C)=O)cc2)c1,9.9%,10.6%[12.7 µM],-17.7%,14.5%,-12.2%
COc1ccccc1NC(=O)c1sc2nc3c(c(C(F)(F)F)c2c1N)CN(C(C)=O)CC3,.,-12.1%[59 µM],-32.0%,21.7%,-29.9%
COc1cc(/C=N/N2CCN(Cc3ccc(Cl)cc3)CC2)cc(Br)c1O,-0.7%[2.29 µM],2.1%[0.501 µM],50.1µM*,-21.0%,44.7µM*
CC1(C)Cc2c(C#N)c(N)sc(=S)c2CS1,-12.0%,25.1µM*,-7.9%,?,50.1µM*
CCOC(=O)c1c(C)[nH]c(C)c1C(=O)COC(=O)c1cc2ccccc2cc1OC,-10.5%,0.5%[59 µM],-35.3%,-35.1%,?
Cc1[nH]c2ccccc2c1/C=N/NS(=O)(=O)c1ccccc1,-7.8%,50.1µM*,-38.1%,-16.1%,?
CSCC(C)N1CCC(n2nccc2NC(=O)c2ccc3c(c2)OCO3)CC1 (centres undefined),.,27.7%,-8.1%,31.4%,-7.5%
O=C(NCCc1ccccc1)/C(=C\c1ccc([N+](=O)[O-])cc1)NC(=O)c1ccco1,.,39.8µM*,-24.2%,25.4%,-15.2%
Cc1ccc(NC(=O)COc2coc(CN3c4ccccc4CC3C)cc2=O)c(C)c1 (centres undefined),-23.4%,50.1µM*,?,-14.9%,?
Cc1ccccc1N=Cc1cccc(O)c1O,2.51µM*,7.94µM*,39.8µM*,?,39.8µM*
CCCN1CNc2c(c(=O)[nH]c(=S)n2CCc2ccc(OC)cc2OC)C1,.,.,.,42.0%,-8.8%
CCOC(=O)Nc1c(C)n(C)n(-c2ccccc2)c1=O,-4.4%,23.6%,10.7%,26.5%,-7.5%
COc1ccc(OCCOCCN2CCc3ccccc3C2)cc1,.,10µM*,50.1µM*,?,2.51µM*
Cc1c(OCc2nn[nH]n2)ccc2c(-c3ccccc3)cc(=O)oc12,9.6%,50.1µM*,5.9%,31.1%,-3.7%
Cc1ccc(Cl)cc1N1CCN(C(=O)C2CCN(S(=O)(=O)c3c(C)noc3/C=C/c3ccccc3F)CC2)CC1,.,10.0%[59 µM],0.1%,24.4%[57 µM],-7.0%
SMILES,L3MBTL1 inh,G9a inh,BAZ2B inh,HP1b chromo inh,JMJD2A Tudor
CCOc1ccc(-c2nc(C#N)c(N3CCCCCC3)o2)cc1,-29.7%,7.94µM*,11.2µM*,?,35.5µM*
Cc1nc2c(=O)n(C)c(=O)n(C)c2nc1Cl,13.4%,-6.3%[59 µM],5.5%,53.3%,-6.3%
CCNC(=O)c1ccc2nc(Cc3ccccc3)oc2c1,.,2.6%[59 µM],-2.5%,12.2%[57 µM],-6.4%
Cc1ccc(N2CCn3c2nc2c3c(=O)n(CCc3ccccc3)c(=O)n2C)cc1C,.,-7.5%[59 µM],-22.3%,16.1%,-28.0%
O=c1[nH]c(/C=C/c2ccc(Cl)cc2Cl)c([N+](=O)[O-])c(=O)[nH]1,-8.3%,?,56.2µM*,6.0%,-21.1%
O=C(N/N=C/c1ccc(N2CCCC2)c([N+](=O)[O-])c1)c1cccnc1,-4.0%[11.4 µM],?,?,-5.1%,-21.8%
COc1cc(S(=O)(=O)N(Cc2cccnc2)Cc2ccco2)ccc1-n1cnnn1,-8.0%,5.62µM*,56.2µM*,-0.8%,28.2µM*
O=C(/C=C/c1ccc(Br)cc1)NC(=S)N1CCOCC1,-13.3%,70.8µM*,-31.7%,33.3%,-18.1%
Cn1c(NC(=O)c2ccccc2)cc(=O)n(C)c1=O,1.3%,-37.2%,-2.9%,24.3%,-2.1%
CN(C)c1ccc(C(=O)C(O)c2ccccc2Cl)cc1 (centres undefined),.,.,.,6.4%,-9.7%
CCOc1ccccc1NC(=O)c1ccc2c(c1)CCN2S(C)(=O)=O,.,-7.4%[59 µM],-3.3%,34.0%,-14.2%
Cc1cc(C)n2nc(C(=O)OCC(=O)N(C)C3CCS(=O)(=O)C3)nc2n1 (centres undefined),0.0%,-2.2%[12.7 µM],13.1%,24.2%,-7.1%
O=C(CN1CCc2ccccc21)NC(=O)NCc1ccccc1,-14.3%,31.6µM*,.,-11.3%,-9.0%[11.4 µM]
N#Cc1ccc(N2C(=O)[C@@H]3C(C(=O)c4cnccn4)=NN[C@@H]3C2=O)cc1,1.5%,.,56.2µM*,25.2%,15.8µM*
O=C(NC1CCCCC1)c1ccc2c(c1)N(Cc1ccccc1Cl)C(=O)c1ccccc1S2,.,4.6%[59 µM],-0.2%,26.2%,-15.4%
O=C(C1CCN(CC2CC=CCC2)CC1)N(CCc1ccccc1)Cc1ccccc1 (centres undefined),0.1%,44.7µM*,79.4µM*,42.0%,?
CN(C)S(=O)(=O)c1cccc(N=c2scc(-c3ccc4c(c3)NC(=O)CO4)n2CC2CCCO2)c1 (centres undefined),.,-43.4%[12.7 µM],50.1µM*,?,?
Cc1ccc2nc(-c3ccccn3)c(Nc3ccccc3C)n2c1,.,?,20µM*,-21.1%,44.7µM*!
COc1ccc(S(=O)(=O)N2CCCC2C(=O)n2nc(C)cc2C)cc1 (centres undefined),.,-32.3%,-6.2%,11.5%,-9.7%
COCCn1c(C)nnc1SCC(=O)NNC(=O)c1ccc(Cl)cc1,.,50.1µM*,0.4%,20.0%,4.3%
Cc1cccc(NC(=O)c2ccc3snnc3c2)c1C,.,5.4%[59 µM],-0.7%,35.7%,5.7%

# Assay outcomes as filed in PubChem BioAssay.
